# Structures can show the parent of a compound that is named as a salt.
# Test system: Saccharomyces cerevisiae BY4741 SeMeCo community
# Assay: z-score of subpopulation abundance vs DMSO median, subpopulation auxotrophic for HM; higher = larger share of this subpopulation than in DMSO controls
# Conditions: 10 µM; 24 h; SM minimal medium; subpopulation (auxotrophy): HM
# How it was run: (§1)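 Four plasmids, each restoring a single auxotrophy and encoding a distinct fluorescent protein, were carried by a Saccharomyces cerevisiae BY4741 community. After overnight growth to OD600 1.0 and dilution to 0.3, 70 µl per well was grown for 24 h in minimal SM medium on 384-well plates acoustically predosed with library drugs at 10 µM final. Following paraformaldehyde fixation, automated confocal microscopy was used, with single-auxotroph fluorescent strains defining thresholds and autofluorescence correction. Subpopulation abundance was then scored as a z-score against the vehicle-well median.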
row,SMILES,z-score of subpopulation abundance
1,CC(C)Cc1ccc(C(C)C(=O)O)cc1 (stereo unspecified) [Ibuprofen],-1.2
2,Fc1ccc(C(c2ccc(F)cc2)N2CCN(C/C=C/c3ccccc3)CC2)cc1 [Flunarizine 2HCl],1.01
3,COCCCN1CCC(NC(=O)c2cc(Cl)c(N)c3c2OCC3)CC1 [Prucalopride Succinate],0.63
4,CCCCOc1ccc(CC(=O)NO)cc1 [Bufexamac],-0.9
5,O=C(Nc1cc(Cl)cc(Cl)c1O)c1c(O)c(Cl)cc(Cl)c1Cl [Oxyclozanide],-2.11
6,CCC(=O)NS(=O)(=O)c1ccc(-c2c(-c3ccccc3)noc2C)cc1 [Parecoxib Sodium],1.65
7,CN(CCN1CCC(OC(=O)Nc2ccccc2-c2ccccc2)CC1)C(=O)c1ccc(CN2CCC(C(N)=O)CC2)cc1 [Revefenacin],0.49
8,Cc1nnc(NS(=O)(=O)c2ccc(N)cc2)s1 [Sulfamethizole],-1.19
9,CC1=CC[C@@](O)(C(C)C)CC1 [Terpinen-4-ol],-0.39
10,CS(=O)(=O)c1ccc([C@@H](O)[C@@H](CF)NC(=O)C(Cl)Cl)cc1 [Florfenicol],-1.52
11,Cn1c([N+](=O)[O-])cnc1COC(N)=O [Ronidazole],-1.32
12,CC(=O)OCC(COC(C)=O)OC(C)=O [Triacetin],0.03
13,COc1ccc(Cl)cc1C(=O)NCCc1ccc(S(=O)(=O)NC(=O)NC2CCCCC2)cc1 [Glyburide (Glibenclamide)],0.56
14,O=C(Nc1c(Cl)cncc1Cl)c1ccc(OC(F)F)c(OCC2CC2)c1 [Roflumilast],-0.18
15,CCN(CC)CCOc1ccc2c(c1)C(=O)c1cc(OCCN(CC)CC)ccc1-2 [Tilorone dihydrochloride],-1.02
16,CN(C)CCC=C1c2ccccc2C(C)(C)c2ccccc21 [Melitracen hydrochloride],-0.45
17,COc1cc(Cc2cnc(N)nc2N)cc(OC)c1OC [Trimethoprim],-0.06

row,SMILES,z-score of subpopulation abundance
1,OCCN1CCN(CCCN2c3ccccc3Sc3ccc(C(F)(F)F)cc32)CC1 [Fluphenazine dihydrochloride],0.59
2,CC(C)c1c(C(=O)Nc2ccccc2)c(-c2ccccc2)c(-c2ccc(F)cc2)n1CC[C@@H](O)C[C@@H](O)CC(=O)O [Atorvastatin],2.44
3,COCCOC(=O)C1=C(C)NC(C)=C(C(=O)OC(C)C)C1c1cccc([N+](=O)[O-])c1 (stereo unspecified) [Nimodipine],-0.32
4,CCOC(=O)C1=C(C)NC(C)=C(C(=O)OC)C1c1cccc([N+](=O)[O-])c1 (stereo unspecified) [Nitrendipine],-0.08
5,CC(C)n1c(/C=C/C(O)CC(O)CC(=O)O)c(-c2ccc(F)cc2)c2ccccc21 (stereo unspecified) [Fluvastatin Sodium],17.4
6,CCCN[C@H]1CCc2nc(N)sc2C1 [Pramipexole dihydrochloride],-0.31
7,Cc1cc(C)nc(NS(=O)(=O)c2ccc(N)cc2)n1 [Sulfamethazine],0.43
8,CC[C@H](C)C(=O)O[C@H]1C[C@@H](C)C=C2C=C[C@H](C)[C@H](CC[C@@H]3C[C@@H](O)CC(=O)O3)[C@H]21 [Lovastatin],0.4
9,CN1[C@@H]2CC[C@H]1C[C@@H](OC(c1ccccc1)c1ccccc1)C2 [Benztropine mesylate],-0.56
10,CO/N=C(\C(=O)N[C@@H]1C(=O)N2C(C(=O)O)=C(CSc3nnnn3C)CS[C@H]12)c1csc(N)n1 [Cefmenoxime hydrochloride],0.28
11,NCC[C@H](O)C(=O)N[C@@H]1C[C@H](N)[C@@H](O[C@H]2O[C@H](CN)[C@@H](O)[C@H](O)[C@H]2O)[C@H](O)[C@H]1O[C@H]1O[C@H](CO)[C@@H](O)[C@H](N)[C@H]1O [Amikacin hydrate],-0.36
12,CO/N=C(\C(=O)N[C@@H]1C(=O)N2C(C(=O)O)=C(CSc3nc(C)c(CC(=O)O)s3)CS[C@H]12)c1csc(N)n1 [Cefodizime Sodium],-0.46
13,COc1ccc2c3c1O[C@H]1C[C@@H](O)C=C[C@@]31CCN(C)C2 [Galanthamine],1.76
14,CC[C@H](C)C(=O)O[C@H]1CCC=C2C=C[C@H](C)[C@H](CC[C@@H]3C[C@@H](O)CC(=O)O3)[C@H]21 [Mevastatin],-0.1
15,C[C@]12CC[C@@H]3c4ccc(OS(=O)(=O)O)cc4CC[C@H]3[C@@H]1CCC2=O [Estropipate],-0.81
16,O=C(Cn1ccnc1[N+](=O)[O-])NCc1ccccc1 [Benznidazole],-0.4
17,CCN(Cc1ccncc1)C(=O)C(CO)c1ccccc1 (stereo unspecified) [Tropicamide],-0.12

# Test system: Saccharomyces cerevisiae BY4741 SeMeCo community
# Assay: z-score of subpopulation abundance vs DMSO median, subpopulation auxotrophic for HU; higher = larger share of this subpopulation than in DMSO controls
# Conditions: 10 µM; 24 h; SM minimal medium; subpopulation (auxotrophy): HU
# How it was run: as §1
row,SMILES,z-score of subpopulation abundance
1,COCCCN1CCC(NC(=O)c2cc(Cl)c(N)c3c2OCC3)CC1 [Prucalopride Succinate],1.07
2,CCCCOc1ccc(CC(=O)NO)cc1 [Bufexamac],0.4
3,NCC[C@H](O)C(=O)N[C@@H]1C[C@H](N)[C@@H](O[C@H]2O[C@H](CN)[C@@H](O)[C@H](O)[C@H]2O)[C@H](O)[C@H]1O[C@H]1O[C@H](CO)[C@@H](O)[C@H](N)[C@H]1O [Amikacin disulfate],-0.01
4,O=C(Nc1cc(Cl)cc(Cl)c1O)c1c(O)c(Cl)cc(Cl)c1Cl [Oxyclozanide],-1.36
5,CCC(=O)NS(=O)(=O)c1ccc(-c2c(-c3ccccc3)noc2C)cc1 [Parecoxib Sodium],0.55
6,CN(CCN1CCC(OC(=O)Nc2ccccc2-c2ccccc2)CC1)C(=O)c1ccc(CN2CCC(C(N)=O)CC2)cc1 [Revefenacin],-0.27
7,Cc1nnc(NS(=O)(=O)c2ccc(N)cc2)s1 [Sulfamethizole],-0.26
8,CC1=CC[C@@](O)(C(C)C)CC1 [Terpinen-4-ol],0.31
9,CS(=O)(=O)c1ccc([C@@H](O)[C@@H](CF)NC(=O)C(Cl)Cl)cc1 [Florfenicol],0
10,Cn1c([N+](=O)[O-])cnc1COC(N)=O [Ronidazole],-1.13
11,O=C(Nc1c(Cl)cncc1Cl)c1ccc(OC(F)F)c(OCC2CC2)c1 [Roflumilast],0.22
12,CN(C)CCC=C1c2ccccc2C(C)(C)c2ccccc21 [Melitracen hydrochloride],-0.73
13,CC(C)c1c(C(=O)Nc2ccccc2)c(-c2ccccc2)c(-c2ccc(F)cc2)n1CC[C@@H](O)C[C@@H](O)CC(=O)O [Atorvastatin],2.62
14,COc1ccc(C2CNC(=O)C2)cc1OC1CCCC1 (stereo unspecified) [Rolipram],-0.85
15,NNc1nncc2ccccc12 [Hydralazine HCl],0.18
16,CCOC(=O)C1=C(C)NC(C)=C(C(=O)OC)C1c1cccc([N+](=O)[O-])c1 (stereo unspecified) [Nitrendipine],1.51
17,CC(C)n1c(/C=C/C(O)CC(O)CC(=O)O)c(-c2ccc(F)cc2)c2ccccc21 (stereo unspecified) [Fluvastatin Sodium],7.53
18,CCCN[C@H]1CCc2nc(N)sc2C1 [Pramipexole dihydrochloride],0
19,Cc1cc(C)nc(NS(=O)(=O)c2ccc(N)cc2)n1 [Sulfamethazine],-0.43
20,CC[C@H](C)C(=O)O[C@H]1C[C@@H](C)C=C2C=C[C@H](C)[C@H](CC[C@@H]3C[C@@H](O)CC(=O)O3)[C@H]21 [Lovastatin],0.59
21,CN1[C@@H]2CC[C@H]1C[C@@H](OC(c1ccccc1)c1ccccc1)C2 [Benztropine mesylate],-0.54
22,CO/N=C(\C(=O)N[C@@H]1C(=O)N2C(C(=O)O)=C(CSc3nnnn3C)CS[C@H]12)c1csc(N)n1 [Cefmenoxime hydrochloride],-0.46
23,NCC[C@H](O)C(=O)N[C@@H]1C[C@H](N)[C@@H](O[C@H]2O[C@H](CN)[C@@H](O)[C@H](O)[C@H]2O)[C@H](O)[C@H]1O[C@H]1O[C@H](CO)[C@@H](O)[C@H](N)[C@H]1O [Amikacin hydrate],-0.52
24,CO/N=C(\C(=O)N[C@@H]1C(=O)N2C(C(=O)O)=C(CSc3nc(C)c(CC(=O)O)s3)CS[C@H]12)c1csc(N)n1 [Cefodizime Sodium],0.66
25,CN1CCN(CCCN2c3ccccc3Sc3ccc(C(F)(F)F)cc32)CC1 [Trifluoperazine 2HCl],0.54
26,O=C(Cn1ccnc1[N+](=O)[O-])NCc1ccccc1 [Benznidazole],-0.83
27,CCN(Cc1ccncc1)C(=O)C(CO)c1ccccc1 (stereo unspecified) [Tropicamide],0.5
